Laboratory results published in PubChem BioAssay (NCI).
“And” between values parts separate entries of the source, which are not always exact repeats. Identical values can stand only once. Compounds without any hit were thinned out: in the full panel of roughly 83,000, 20% have a hit.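 Note: values are percent growth. 100 is the growth of untreated cells, values between 100 and 0 indicate rising inhibition; between -100 and 0 indicates cell death.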 Unmarked numbers belong to inactive results. The source made the active and inactive calls.

The molecules below were run on HT29 colon (assay: NCI-60 one-dose screen, 48 h (100 = growth as untreated, 0 = no growth, -100 = all killed)). Details: 4.75 µM.
Experimental: Growth inhibition of the HT29 human tumor cell line is measured as a screen for anti-cancer activity. Cells are grown in 96 well plates and exposed to the test compound for 48 hours. Compounds are tested at a single concentration, which is 10^-5 M for most compounds. The reported endpoint is percent growth (GI% or GIPRCNT), where numbers from 0 - 100% represent growth inhibition, and numbers from -100% - 0 represent cell death. For example, a value of 40 represents 60% growth inhibition. A value of 0 means no net growth occurred over the course of the experiment. A value of -40 indicates 40% of cells at the beginning of the experiment died by the end of the experiment. A value of -100 means all cells are dead at the end of the experiment.
NCI-60 Human Tumor Cell Lines Screen was performed using the standard one-dose NCI protocol, which is described in more detail at https://dtp.cancer.gov/discovery_development/nci-60/default.htm.
Compounds with GIPRCNT values below 10 were considered active. Activity score was based on GIPRCNT using the following formula: […]
Score is 0 for GIPRCNT values of 100 or above, 50 for GIPRCNT values of 0, and 100 for GIPRCNT values of -100.

Structure (SMILES) | growth
CC(=O)OCC1OC([S-])C(OC(C)=O)C(OC(C)=O)C1OC(C)=O.[Au+].c1ccc(CN2[CH-]N(Cc3ccccc3)C(c3ccccc3)=C2c2ccccc2)cc1 | 0.406% (active)

Same assay, conditions: 10 µM

Structure (SMILES) | growth
O=C(O)CCCc1ccc(N(CCCl)CCCl)cc1 | 85.7% and 74.5%
CC(=O)OCC1OC([S-])C(OC(C)=O)C(OC(C)=O)C1OC(C)=O.[Au+].c1ccc(CN2[CH-]N(Cc3ccccc3)C(c3ccccc3)=C2c2ccccc2)cc1 | 16.4%

Same assay, conditions: 10 µM unless noted

Structure (SMILES) | growth
C[C@]12CC[C@H]3[C@@H](C[C@@H]4SC(Nc5ccccc5)=N[C@@]45C/C(=N/O)CC[C@]35C)[C@@H]1CCC2=O | 32.1%
COc1cc2c(cc1OC)[C@@H]1C(=O)c3ccc4c(c3O[C@@H]1CO2)C[C@H](C(C)C)O4 | 83.1%
CCC1(CCSC#N)C(=O)NC(=O)NC1=O | 100%
NC1CN2CCC1CC2 (stereo not given) | 99.8%
Cn1cc(-c2csc(-c3cn(CCCCN4CCOCC4)c4ccc(F)cc34)n2)c2cccnc21 | -64% (active)
CCCCn1c(=O)c(C(=O)NCc2ccccc2Cl)c(O)c2ccccc21 | 75.5%
Cc1cc[c-]cc1.Fc1c[c-]c(-c2ccccn2)c(F)c1.N#CCC[PH+](CCC#N)c1ccccc1.[Pt+2] | 37.2%
CC1(C)C2CCC1(CS(=O)(=O)O)C(=O)C2 (stereo not given) | 98.2% and 108%
Nc1ccc(S(=O)(=O)F)cc1 | 103%
CN1CCc2cc3c(cc2C1O)OCO3 (stereo not given) | 96.1% and 108%
CSc1cc(/C=C(\C)[C@@H]2C[C@@H]3O[C@]3(C)CCC[C@H](C)[C@H](O)[C@@H](C)C(=O)C(C)(C)[C@@H](O)CC(=O)O2)n(CCNC(=O)OC(C)(C)C)n1 | 28.2%
O=S(=O)(F)c1cccc(Cl)c1C[P+](c1ccccc1)(c1ccccc1)c1ccccc1 | 96.7%
O=[N+]([O-])c1ccc(CI)cc1 | 47.8%
O=C1CCCCC1CN1CCCCC1 (stereo not given) | 85.3%
O=C(NCCCN1CC1)Nc1cccc2ccccc12 | 83.9%
O=[N+]([O-])c1ccc(P(=O)(O)O)cc1 | 100%
CC1(C)C=Cc2c(ccc3c2[N+]([O-])=C2C3=C[C@@]34NC(=O)[C@]5(CCCN5C3=O)C[C@@H]4C2(C)C)O1 | 24.6%
N[C@@H](CCC(=O)CCl)C(=O)O | 94.2% [20 µM]

Structure (SMILES) | growth
COc1ccc(/C=C(/C)[N+](=O)[O-])cc1OC | -70.6% (active) and -16.3% (active)
CC1(C)S[C@H]2CC[C@H]3OC(=O)[C@@H]1N23 | 106%
Cc1cc(N(CCCl)CCCl)ccc1/C=N\NC(=O)c1cccnc1 | 90.9% and 101%
C[N+]1(C)CCCC1c1cccnc1 (stereo not given) | 102%
COc1ccc(CN)cc1OC | 107%
Cc1cc(N(CCCl)CCCl)ccc1C=Nc1ccc(-c2csc(-c3ccccc3)n2)cc1 | 112%
CC(=O)C(N)Cc1ccccc1 (stereo not given) | 103%
Oc1ccc(O)c(Cl)c1 | 103% and 107%
CCCn1cc2c3c(cccc31)[C@H]1C[C@@H](C)CN(C)[C@@H]1C2 | 45%
O=[N+]([O-])c1cc(Cl)c(Cl)c([N+](=O)[O-])c1Cl | 29.9%
C/C(=C\c1ccn(-c2ccc(N)cc2F)n1)[C@@H]1C[C@@H]2O[C@]2(C)CCC[C@H](C)[C@H](O)[C@@H](C)C(=O)C(C)(C)[C@@H](O)CC(=O)O1 | 13.1%
CN(C)c1ccc([N+](=O)[O-])c([N+](=O)[O-])c1 | 109% and 102%
CC(C)CCC1C(=O)NC(=O)NC1=O | 98.4%
NC(N)=NC(N)=Nc1ccc(Cl)cc1 | 97.8%
CC12CCC3C(CCC4CC(O)CCC43C)C1CCC2=O (stereo not given) | 102%
Cc1ccccc1-n1c(/C=C\c2ccccn2)nc2ccccc2c1=O | 79.7%
CCCCCCCCCCCCCCCC[n+]1ccccc1 | -68.2% (active) and -58.8% (active)
Oc1cc(Cl)ccc1Oc1ccc(Cl)cc1Cl | 87.4%

Same assay, conditions: 75 µM

Structure (SMILES) | growth
O=C(O)CCCc1ccc(N(CCCl)CCCl)cc1 | 45.2%
